Experimental data: PubChem BioAssay (NCI)
This is part of a sample that, as a whole, favours compounds with a hit. Of some 79,000 tested, about 15% had one in any assay. The source made the active and inactive calls. Cut-off read from the data, not from the text of the source: active = growth inhibition above about 70%; inactive = the rest.

Legend:
[1] = NCI Yeast Anticancer Drug Screen. Data for the wt1 strain (AID 149);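 note: 0% = growth of vehicle-treated wt1 cultures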; settings: S. cerevisiae wt1 strain (SPY 50644) growth inhibition, hits give high values
Method in brief: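 Growth inhibition read against vehicle controls after compound exposure of the wt1 yeast strain.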

[2] = NCI Yeast Anticancer Drug Screen. Data for the rad50EPP+ strain (AID 151);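 note: 0% = growth of vehicle-treated control cultures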; settings: S. cerevisiae rad50 mutant strain, hits give high values
Method in brief: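 Measured: growth inhibition of rad50EPP+ yeast. Reference: vehicle-treated controls. Screen uses strains with defined genetic alterations in DNA damage repair or cell cycle control.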

[3] = NCI Yeast Anticancer Drug Screen. Data for the rad50 strain (AID 155);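 note: 0% = growth of vehicle-only cultures of the same strain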; settings: S. cerevisiae rad50 strain growth inhibition, hits give high values
Method in brief: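 Readout: growth inhibition relative to vehicle-treated cultures. Compound exposure was carried out in a genetically defined yeast strain deficient in DNA damage repair.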

[4] = NCI Yeast Anticancer Drug Screen. Data for the mec2-1 strain (AID 157); settings: S. cerevisiae mec2-1 strain, hits give high values
Method in brief: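 Compounds were applied to mec2-1 yeast cells. Their growth was then compared with that of vehicle-treated cultures to give growth inhibition.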

[5] = NCI Yeast Anticancer Drug Screen. Data for the rad14 strain (AID 159);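 note: 0% = growth of vehicle-treated control cultures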; settings: S. cerevisiae rad14 strain growth inhibition, hits give high values
Method in brief: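 Growth inhibition vs vehicle controls; genetically altered yeast strain (DNA damage repair defect) treated with test compounds.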

[6] = NCI Yeast Anticancer Drug Screen. Data for the sgs1 mgt1 strain (AID 161);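 note: 0% = growth of cultures given vehicle only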; settings: S. cerevisiae sgs1 mgt1 strain, hits give high values
Method in brief: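 Percent growth inhibition was derived by comparing compound-exposed mutant yeast with vehicle-exposed cultures. The strain carries alterations in DNA damage repair.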

[7] = NCI Yeast Anticancer Drug Screen. Data for the CLN2oe strain (AID 163);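 note: 0% = growth of vehicle-only control cultures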; settings: S. cerevisiae CLN2oe strain, hits give high values
Method in brief: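 Cells of an engineered yeast line with disturbed cell-cycle regulation are treated with compound. Inhibition of growth is then calculated relative to the vehicle-treated reference.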

[8] = NCI Yeast Anticancer Drug Screen. Data for the cln2 rad14 strain (AID 165);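 note: 0% = growth equal to vehicle treated cultures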; settings: S. cerevisiae cln2 rad14 strain, hits give high values
Method in brief: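 Strain: cln2 rad14 yeast, altered in cell cycle control and DNA damage repair. Read-out: growth inhibition vs vehicle.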

[9] = NCI Yeast Anticancer Drug Screen. Data for the bub3 strain (AID 167); settings: S. cerevisiae bub3 mutant strain, hits give high values
Method in brief: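 Readout: yeast growth inhibition, expressed relative to vehicle-only wells. The test organism is a mutant strain from a panel with lesions in DNA repair or checkpoint genes.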

[10] = NCI Yeast Anticancer Drug Screen. Data for the wt2 strain (AID 169);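 note: 0% = growth of vehicle-treated yeast cultures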; settings: S. cerevisiae wt2 strain growth inhibition, hits give high values
Method in brief: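 Growth of compound-treated yeast is measured and expressed as inhibition relative to vehicle-only controls.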

[11] = NCI Yeast Anticancer Drug Screen. Data for the mlh1 strain (AID 171);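 note: 0% = growth of vehicle-treated control cultures of the same strain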; settings: S. cerevisiae mlh1 strain growth inhibition, hits give high values
Method in brief: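 Test agents were incubated with yeast bearing a defined DNA damage repair or cell cycle control alteration; values are growth inhibition normalised to vehicle-treated cultures.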

[12] = NCI Yeast Anticancer Drug Screen. Data for the sgs1 strain (AID 173);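 note: 0% = growth of vehicle-only control cultures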; settings: S. cerevisiae sgs1 mutant, hits give high values
Method in brief: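 Strain with an altered DNA repair or cell cycle pathway exposed to compound. Growth then measured. Value = inhibition versus vehicle control.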

[13] = NCI Yeast Anticancer Drug Screen. Data for the rad18 strain (AID 177); settings: S. cerevisiae rad18 mutant growth inhibition, hits give high values
Method in brief: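 DNA-repair-defective yeast; compound treatment; growth inhibition scored against vehicle.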

[14] = NCI Yeast Anticancer Drug Screen. Data for the mlh1 rad18 strain (AID 175); settings: S. cerevisiae mlh1 rad18 strain growth inhibition, hits give high values
Method in brief: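 A repair-deficient yeast strain is exposed to test compound, and growth is scored relative to vehicle-treated controls.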

[15] = at 5.0 µM (retest, dose inferred, filed as 0.5)
[16] = at 50.0 µM (retest, dose inferred, filed as 5.0)

Measured: growth inhibition

COc1cc(N(C)C)ccc1/C=C\c1ccnc2ccccc12
inactive: [1]; at 1.2 µM -5% | [1]; at 3.7 µM -7% | [1]; at 11.0 µM -7% | [1]; at 33.0 µM -9% | [1]; at 100.0 µM -7% | [2]; at 1.2 µM -2% | [2]; at 3.7 µM -2% | [2]; at 11.0 µM 10% | [2]; at 33.0 µM 16% | [2]; at 100.0 µM 12% | [3]; at 1.2 µM -5% | [3]; at 3.7 µM -7% | [3]; [15] -10% | [3]; at 11.0 µM -3% | [3]; at 33.0 µM -1% | [3]; [16] -10% | [3]; at 50.0 µM 2.3% | [3]; at 100.0 µM 1% | [4]; at 1.2 µM -4% | [4]; at 3.7 µM -7% | [4]; [15] -11% | [4]; at 11.0 µM -8% | [4]; at 33.0 µM -4% | [4]; [16] -19% | [4]; at 50.0 µM -8.75% | [4]; at 100.0 µM 0% | [5]; at 1.2 µM -5% | [5]; at 3.7 µM -4% | [5]; at 11.0 µM 0% | [5]; at 33.0 µM 6% | [5]; at 100.0 µM 37% | [6]; [15] 0% | [6]; [16] 64% | [6]; at 50.0 µM -4.05% | [7]; at 1.2 µM -11% | [7]; at 3.7 µM -13% | [7]; at 11.0 µM -18% | [7]; at 33.0 µM -15% | [7]; at 100.0 µM -9% | [8]; [15] -17% | [8]; [16] -13% | [8]; at 50.0 µM -3.5% | [9]; at 1.2 µM -5% | [9]; at 3.7 µM -11% | [9]; [15] -14% | [9]; at 11.0 µM -14% | [9]; at 33.0 µM -10% | [9]; [16] -3% | [9]; at 50.0 µM -5.95% | [9]; at 100.0 µM 4% | [10]; at 1.2 µM -4% | [10]; at 3.7 µM -7% | [10]; at 11.0 µM -4% | [10]; at 33.0 µM 16% | [10]; at 100.0 µM 31% | [11]; at 1.2 µM -1% | [11]; at 3.7 µM -6% | [11]; at 11.0 µM 3% | [11]; at 33.0 µM 22% | [11]; at 100.0 µM 38% | [12]; at 1.2 µM -4% | [12]; at 3.7 µM -5% | [12]; at 11.0 µM 10% | [12]; at 33.0 µM 36% | [12]; at 100.0 µM 45% | [13]; at 1.2 µM -4% | [13]; at 3.7 µM -2% | [13]; at 11.0 µM -1% | [13]; at 33.0 µM 9% | [13]; at 100.0 µM 14%

CC(=O)N1C(=O)/C(=C\C(=O)c2ccc(Cl)cc2)c2ccccc21
active: [1]; at 33.0 µM 79% | [1]; at 100.0 µM 94% | [2]; at 100.0 µM 72% | [3]; at 33.0 µM 90% | [3]; [16] 96% | [3]; at 50.0 µM 76% | [3]; at 100.0 µM 92% | [4]; at 33.0 µM 81% | [4]; [16] 98% | [4]; at 50.0 µM 87.4% | [4]; at 100.0 µM 91% | [5]; at 33.0 µM 71% | [5]; at 100.0 µM 92% | [6]; [16] 96% | [6]; at 50.0 µM 86.3% | [7]; at 100.0 µM 90% | [8]; [16] 91% | [8]; at 50.0 µM 77.2% | [9]; at 33.0 µM 81% | [9]; [16] 96% | [9]; at 50.0 µM 85.8% | [9]; at 100.0 µM 92% | [10]; at 11.0 µM 93% | [10]; at 33.0 µM 97% | [10]; at 100.0 µM 93% | [11]; at 33.0 µM 78% | [11]; at 100.0 µM 92% | [12]; at 33.0 µM 87% | [12]; at 100.0 µM 92% | [14]; [15] 80% | [14]; [16] 97% | [14]; at 50.0 µM 80.7% | [13]; at 33.0 µM 92% | [13]; at 100.0 µM 92%
inactive: [1]; at 1.2 µM 5% | [1]; at 3.7 µM 7% | [1]; at 11.0 µM 31% | [2]; at 1.2 µM -2% | [2]; at 3.7 µM 12% | [2]; at 11.0 µM 22% | [2]; at 33.0 µM 47% | [3]; at 1.2 µM 11% | [3]; at 3.7 µM 0% | [3]; [15] 44% | [3]; at 11.0 µM 51% | [4]; at 1.2 µM -3% | [4]; at 3.7 µM -8% | [4]; [15] 45% | [4]; at 11.0 µM 17% | [5]; at 1.2 µM -16% | [5]; at 3.7 µM -10% | [5]; at 11.0 µM 8% | [6]; [15] 41% | [7]; at 1.2 µM -38% | [7]; at 3.7 µM -14% | [7]; at 11.0 µM 2% | [7]; at 33.0 µM 66% | [8]; [15] 14% | [9]; at 1.2 µM 2% | [9]; at 3.7 µM -23% | [9]; [15] 13% | [9]; at 11.0 µM -15% | [10]; at 1.2 µM 25% | [10]; at 3.7 µM 52% | [11]; at 1.2 µM -18% | [11]; at 3.7 µM 2% | [11]; at 11.0 µM 31% | [12]; at 1.2 µM -15% | [12]; at 3.7 µM 17% | [12]; at 11.0 µM 49% | [13]; at 1.2 µM 14% | [13]; at 3.7 µM 32% | [13]; at 11.0 µM 66%
